Holding throughout (assay): NCI-60 one-dose screen, 48 h (100 = growth as untreated, 0 = no growth, -100 = all killed)
What all share (conditions): 10 µM unless noted

The subject of test [1] is NCI-H23 lung.
Test [2] deals with NCI-H226 lung.
Test [3] relates to NCI-H322M lung.
Test [4] concerns HOP-62 NSCLC.
For test [5], the system named is NCI-H460 lung.
Test [6] deals with HOP-92 NSCLC.
Test [7] concerns NCI-H522 lung.
The subject of test [8] is 786-0 renal.
Test [9] has as its system COLO 205 colon.
In test [10] the test system is K-562 leukemia.
For test [11], the system named is MALME-3M melanoma.
In test [12] the test system is MDA-MB-231 breast.
The subject of test [13] is SF-268 CNS.
Test [14] relates to SF-295 CNS.
In test [15] the test system is SF-539 CNS.
Test [16] concerns UACC-257 melanoma.
In test [17] the test system is M14 melanoma.
Test [18] has as its system A549/ATCC NSCLC.
Test [19] concerns DU-145 prostate.
Test [20] deals with RXF 393 renal.

Structures are written as SMILES. The panel holds about 83,000 compounds, 20% with a hit somewhere; the sample as a whole holds those more often.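 Each cell line was grown in a 96-well plate and treated with one concentration of compound for 48 hours. Values below 10 were considered active.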 Values without a mark were called inactive. Activity calls are given as the source filed them.

For the compound `CC1(C)N=c2cc3c(cc2N1c1ccc(Cl)cc1)=Nc1ccccc1N3c1ccc(Cl)cc1`, the growth was 9.73% (active) in test [1]; 53% in test [2]; 75.2% in [3]; -19.2% (active) in test [4]; 46.5% in test [5]; -26.6% (active) in test [6]. Further, the growth in [7] is -22.1% (active); in test [8] it was 11.8%; in [9], 39.1%; in test [10], -18.7% (active); in test [11] it was 79.4%; in test [12] it was 83.3%. Besides, the growth in [13] is 49.6%; in test [14], 31.7%; in [15], 79.7%; in [16], 40.5%; in test [17] it was 19.3%.
With `O=C(CBr)c1ccc(OC(=O)c2ccccc2)cc1`, the growth is 101% in test [1]; 113% in test [2]; 134% in test [3]; 99.9% in test [4]; 104% in test [5]; 88% in test [6]. In addition, the growth in test [18] is 100%; in test [9], 109%; in test [19], 114%; in test [10], 89%; in test [11], 125%; in test [12], 107%. In addition, the growth was 119% in [20]; 102% in [13]; 112% in [14]; 102% in test [15]; 87.9% in test [16]; 87.4% in test [17].
Consider `Oc1ccc(Cl)cc1C(c1cc(Cl)ccc1O)C(Cl)(Cl)Cl`, for which the growth in test [1] was -25.2% (active); in test [2], 22.5%; in test [3], 27.7%; in [4], 14.1%; in test [5] it was -12% (active); in test [6] it was -25.3% (active). Besides, the growth in test [18] is 28.7%; in [8], 15.2%; in test [9], 49.4%; in [19], -47.8% (active); in test [10], 4.51% (active); in [11] it was 11.9%. Also, the growth in [12] was -63.6% (active); in test [13] it was 20.2%; in test [14], 10.1%; in [15], 31.4%; in test [16], 72.1%; in test [17] it was 0.872% (active).
Turning to `Cc1cc(C)c(C#N)c(Sc2nc(C)c([N+](=O)[O-])c(C)c2C#N)n1`, the growth in test [1] is 60.2%; in [2], 111%; in test [3] it was 83.6%; in test [4], 72.8%; in test [5], 89.9%; in test [6] it was -1.8% (active). The growth in test [18] is 77%; in test [8] it was 103%; in test [9], 37.8%; in test [19] it was 41.7%; in test [10], 14.5%; in [11], 36.1%. The growth in test [12] is 91.4%; in [20], 55.2%; in test [13], 81.6%; in [14], 84.1%; in [15], 49.5%; in [17], 54.2%.
In the case of `CN(C)c1ccc(C(=C2C=CC(=[N+](C)C)C=C2)c2ccc(N(C)C)cc2)cc1`, the growth in test [1] was -19.9% (active); in test [2] it was -73.1% (active); in [3] it was -42.2% (active); in [4], -75.5% (active); in test [5], -39% (active); in test [6], -70.1% (active). Besides, the growth in test [7] was -44.9% (active); in test [8], -96.2% (active); in test [9], -84.3% (active); in test [19] it was -91.8% (active); in [10], -10.4% (active); in test [11], -81.4% (active). In addition, the growth is -56.5% (active) in test [12]; -92.2% (active) in test [20]; -74.1% (active) in test [13]; -55.2% (active) in test [14]; -70.6% (active) in test [15]; -62.7% (active) in test [16]. Further, the growth in test [17] was -80.2% (active).
For the compound `CC(C)=C1C=C2CC[C@@H]3[C@](C)(CCC[C@@]3(C)C(=O)O)[C@H]2CC1`, the growth in [1] was 101%; in [2] it was 103%; in test [3], 94.8%; in [4], 93.6%; in test [5], 106%; in test [6], 97.2%. Also, the growth was 96.2% in test [7]; 95.9% in test [8]; 107% in test [9]; 105% in test [19]; 84.3% in test [10]; 91.3% in [11]. Further, the growth in [12] was 99.6%; in test [20], 112%; in test [13], 97%; in test [14], 95.8%; in [15], 97.5%; in test [17], 100%.
With `Cc1cc(C(N)=O)cc(C)c1C(=O)OCCCl`, the growth in test [1] was 104%; in test [2], 105%; in test [3], 97.2%; in test [4] it was 93.9%; in test [5] it was 101%; in test [6], 90.1%. Besides, the growth in [7] was 101%; in test [8], 100%; in [9] it was 111%; in test [19] it was 99.2%; in test [10] it was 93.6%; in test [11] it was 101%. Moreover, the growth is 105% in [12]; 117% in test [20]; 95% in test [13]; 99.7% in [14]; 101% in [15]; 108% in test [17].
`CCCCCCCCCCCC[n+]1ccccc1` (tested in a mixture with another compound): the growth in test [1] is -2.11% (active); in [2], 11.3%; in [3] it was 31.9%; in test [4], -24.3% (active); in [5], 0.69% (active); in test [6], -50.8% (active). The growth was -53% (active) in test [7]; -32.3% (active) in test [18]; -50% (active) in test [8]; 11.7% in test [19]; -33.3% (active) in [10]; -38.3% (active) in test [11]. Also, the growth in test [12] was -30.4% (active); in [13], -8.98% (active); in test [14] it was -35.1% (active); in [15], -10.5% (active); in test [16], -52.3% (active); in test [17], -56.6% (active).
Consider `O=C(Nc1ccc(Cl)c(Cl)c1)Nc1ccccc1O`, for which the growth in test [1] was 64.9%; in test [2], 96.9%; in test [3] it was 87.3%; in [4] it was 88.8%; in [5] it was 79.5%; in test [7], 26.8%. Also, the growth is 37.2% in [18]; 99.6% in test [8]; 85.3% in test [9]; 118% in test [19]; 48.7% in test [10]; 114% in [11]. Besides, the growth in test [12] was 82.5%; in [20] it was 101%; in test [13], 92.9%; in test [14], 75.5%; in test [15], 91.5%; in test [16] it was 78.2%. Besides, the growth in test [17] is 58.4%.
